# CYP2C9 inhib = human CYP2C9 inhibition; P11712; inhibition, % at 5 µM; 96,000 tested, 20% active; CYP2C9 Supersomes, luciferin-H conversion, luminescence; AID 777;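 active = blocking of liver enzyme CYP2C9 beyond about 50% at 5 µM, limit read from the data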
# Target sequence (P11712 whole entry, looked up): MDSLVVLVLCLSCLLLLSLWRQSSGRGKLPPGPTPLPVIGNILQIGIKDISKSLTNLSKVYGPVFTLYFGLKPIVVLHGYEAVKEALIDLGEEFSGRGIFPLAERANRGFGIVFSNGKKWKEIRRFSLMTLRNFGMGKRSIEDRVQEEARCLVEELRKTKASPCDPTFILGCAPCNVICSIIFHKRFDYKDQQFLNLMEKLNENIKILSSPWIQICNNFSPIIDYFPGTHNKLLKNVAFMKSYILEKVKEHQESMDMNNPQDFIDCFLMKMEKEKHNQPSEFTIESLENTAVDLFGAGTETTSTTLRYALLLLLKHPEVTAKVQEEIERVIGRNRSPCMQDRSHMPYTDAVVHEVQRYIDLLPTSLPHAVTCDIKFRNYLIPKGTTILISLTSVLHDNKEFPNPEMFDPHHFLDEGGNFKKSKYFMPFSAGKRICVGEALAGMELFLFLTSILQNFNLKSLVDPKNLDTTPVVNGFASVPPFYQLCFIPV
# PostGolgi ctrl = yeast control strain growth, post-Golgi counter-screen; efflux-deficient yeast background strain, growth absorbance A615, 16 h; inhibition, % at 10 µM; 98,000 tested, 5% active; AID 738
# CYP2C19 inh = human CYP2C19 inhibition. CYP2C19 Supersomes, luciferin-H EGE luminescence, 30 min. AID 778. P33261. 96,000 tested, 21% active. inhibition, % at 5 µM;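 active = CYP2C19 inhibition above a set limit at 5 µM in the primary screen, cut at about 50% in these data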
# PostGolgi yeast = growth inhibition of a yeast mutant, post-Golgi transport screen; post-Golgi transport phenotypic cell assay; inhibition, % at 10 µM; 98,000 tested, 0.9% active; AID 739;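 note: yeast cells grown in 1536-well plates; yeast grown about 18 h at 30C before absorbance read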
# CYP2C9 activ = activators of human CYP2C9. recombinant CYP2C9, luciferin-H conversion, luminescence; hits give high values; factor 1 = untreated enzyme, 0 = blocked. AID 1024. 96,000 tested, 1.4% active. P11712. activation factor at 5 µM;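 active = activation factor of 2 or more for CYP2C9 at a 5 µM dose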
# CYP2C19 act = cytochrome P450 2C19 (human) activation | recombinant CYP2C19, luciferin-H EGE luminescence; hits give high values; 0 = fully inhibited enzyme, 1 = untreated enzyme | P33261 | 96,000 tested, under 10 active | activation factor at 5 µM;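 active = activation factor of at least 2 at 5 µM in the primary screen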
# Numbers stand for hits; n = inactive; x = not tested or not shown. Sampled rows, rich in hits. Any-hit rate of the full collection: about 32%. Cut-off read from the data, not from the text of the source, unless noted: active = inhibition above about 30%; inactive = the rest.
SMILES,CYP2C9 inhib,PostGolgi ctrl,CYP2C19 inh,PostGolgi yeast,CYP2C9 activ,CYP2C19 act
CCCCCn1c(CN2CCN(c3cc(Cl)ccc3C)CC2)nc2c1c(=O)[nH]c(=O)n2C,n,56,n,n,n,n
CC1(C(=O)NC2CCCCCCC2)CCC(=O)N1Cc1cccs1 (configuration not stated),n,n,71,n,n,n
Cc1cc(C(=O)CSc2n[nH]c(N)n2)c(C)n1-c1ccccc1,58,n,87,n,n,n
Cc1ccccc1NC(=O)C1CCCN1S(=O)(=O)c1cccc2cccnc12 (configuration not stated),96,n,67,n,n,n
COc1ccc(OCc2nnc(SC(C)C(=O)Nc3nccs3)n2-c2ccccc2)cc1 (configuration not stated),60,n,n,n,n,n
O=C(CSc1nc2ccccc2c(=O)n1NC(=O)c1ccccc1)c1ccccc1,86,n,n,n,n,n
CCc1nc(Nc2ccc3c(c2)OCO3)c2oc3ccccc3c2n1,75.0,n,51.3,n,n,n
CSc1nc2ccc(Nc3nc(N4CCOCC4)nc(N4CCOCC4)n3)cc2s1,n,n,n,n,n,n
CC(=O)SC(C)CC(=O)Nc1ccccc1 (configuration not stated),n,n,70.8,n,n,n
Cc1nc(-c2c(-c3ccc(O)cc3O)noc2C(F)(F)F)cs1,n,n,71,n,n,n
CC(C)C(=O)Nc1cccc(NC(=O)c2cccc([N+](=O)[O-])c2)c1,n,n,n,n,n,n
COc1ccc(C(C(O)C(=O)c2c[nH]c3ccccc23)N2CCN(c3ccc(OC)cc3)CC2)cc1 (configuration not stated),n,n,n,n,n,n
Cc1[nH]nc2ncc(C(=O)c3cc(Cl)cc(Cl)c3O)cc12,n,n,n,n,n,n
CCn1c(SCC(=O)NCc2ccccc2)nc2ccccc2c1=O,n,n,n,n,n,n
O=C(c1ccccc1NS(=O)(=O)c1cccc([N+](=O)[O-])c1)N1CCOCC1,n,n,n,n,n,n
CCOc1ccccc1C(=O)N1CCC(n2nnc3cc(C(F)(F)F)ccc32)CC1,53,n,68,n,n,n
Cn1c(=O)c2c(nc(NCCCO)n2Cc2cccc(C(F)(F)F)c2)n(C)c1=O,n,n,58.6,n,n,n
CN(C(=O)c1ccc2c(=O)n3c(nc2c1)CCCCC3)c1ccccc1,x,n,x,n,x,x
C=CCNc1nnc(SC2CC(=O)N(c3ccc(OC)cc3)C2=O)s1 (configuration not stated),n,n,n,n,n,n
CCOC(=O)c1c(-c2ccc(F)cc2)cn2ccccc12,n,n,n,n,n,n
CS(=O)(=O)N(CC(=O)N1CCCCC1)c1sc2c(c1C#N)CCCC2,x,n,x,n,x,x
O=C(NC1CCCC1)c1sc(=S)n2c1[nH]c(=O)c1ccccc12,93.0,51.2,n,n,n,n
COc1ccc(N(CC(=O)N2CCC(C)CC2)S(=O)(=O)c2c(C)nn(C)c2C)cc1,n,n,75,n,n,n
COc1ccccc1-c1noc(CCC(=O)Nc2cccc(C)c2)n1,n,n,74,n,n,n
COCCNc1ncnc2c1cnn2Cc1ccc(Cl)cc1,n,n,81.6,n,n,n
COc1ccc(-c2nc(-c3ccccc3OC)no2)cc1OC,n,n,61,n,n,n
COc1ccc(OCCNc2cc(N3CCCCC3)ccc2[N+](=O)[O-])cc1,n,n,n,n,n,n
CC(=O)Nc1ccc(S(=O)(=O)N2CCC(n3cnc4cc(F)ccc43)CC2)cc1,60,n,n,n,n,n
CCOC(=O)C(NC(=O)c1ccccc1)(N1CCOCC1)C(F)(F)F (configuration not stated),n,n,n,n,n,n

# Screening data as filed in PubChem BioAssay.
